ChEMBL document CHEMBL3988442, “University of Dundee, Small-Polar-MMV Screening Library” (2021)

Columns and labels:
[1] = molecular target: T1, Aspartate--tRNA(Asp/Asn) ligase (Mycobacterium tuberculosis (strain ATCC 25618 / H37Rv)) (UniProt P9WFW3); test: Assay for Asp RNA synthetase-1 from Mycobacterium tuberculosis; type: functional; set-up: scale not given: direction of the effect not stated beside the values; details: 30 µM; also: in the data most compounds retested in dose-response had high values
T1 sequence (whole entry): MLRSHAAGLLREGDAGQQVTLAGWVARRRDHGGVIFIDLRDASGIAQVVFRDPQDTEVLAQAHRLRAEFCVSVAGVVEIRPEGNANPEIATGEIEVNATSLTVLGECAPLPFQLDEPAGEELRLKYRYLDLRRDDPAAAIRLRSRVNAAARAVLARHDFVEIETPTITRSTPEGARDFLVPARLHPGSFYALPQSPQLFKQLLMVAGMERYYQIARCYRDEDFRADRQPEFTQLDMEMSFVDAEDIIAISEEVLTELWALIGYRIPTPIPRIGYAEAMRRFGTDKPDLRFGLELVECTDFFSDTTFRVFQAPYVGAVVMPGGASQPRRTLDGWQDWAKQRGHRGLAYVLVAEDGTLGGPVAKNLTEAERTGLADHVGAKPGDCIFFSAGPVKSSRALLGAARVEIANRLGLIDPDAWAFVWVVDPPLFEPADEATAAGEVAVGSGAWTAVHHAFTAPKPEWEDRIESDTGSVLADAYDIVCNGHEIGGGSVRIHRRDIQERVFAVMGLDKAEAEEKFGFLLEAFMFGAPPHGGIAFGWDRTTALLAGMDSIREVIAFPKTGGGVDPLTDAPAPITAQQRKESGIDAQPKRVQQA

[2] = molecular target: Shiga toxin 2 (Escherichia coli O157:H7) (UniProt P09385+P09386); test: E. coli 0.157:H7 Shiga Toxin SOP - stx2 screening assay; type: functional; set-up: scale not given: direction of the effect not stated beside the values; details: 30 µM

Structure (SMILES)	Percent Effect [1] [%]	Percent Effect [2] [%]
CC(C)N1CCC(Cc2cc(-c3cccc(C(=O)O)c3)ncn2)C1 (centres undefined)	-2.43	2.16
CC(C)N(C)S(=O)(=O)N(C)Cc1ccc2c(c1)OCO2	-7.16	-23.7
O=C(NCCNc1ncccn1)C1CC(=O)N(CC(F)(F)F)C1 (centres undefined)	-6.31	20.8
Cc1ccc(C(=O)Nc2cn[nH]c2)cc1C	-2.79	16.5
Cc1cc(N2CCCN(C(=O)Cc3csc(C)n3)CC2)ccn1	0.502	3.59
O=C(c1ccccn1)N1CCCC(c2nccn2Cc2ccncc2)C1 (centres undefined)	6.99	4.41
CC1=N[C@@]2(CC[C@@H]3CN(Cc4ccccc4F)C[C@@H]32)C(=O)N1CC1CC1	-6.8	-2.95
Cc1nc(NC2CCCC2)cc(C2CCN2C(=O)c2ccccc2)n1 (centres undefined)	-4.99	-18.1
CCOCCCNc1nc(O)cc(C2CC(=O)N(C)C2)n1 (centres undefined)	-1.77	-22.7
Cc1nn(C)c(N(C)C)c1CNCCCN(C)S(C)(=O)=O	-6.1	-43.8
c1cnc(-c2nc(CN3CCOC(Cn4cncn4)C3)cs2)nc1 (centres undefined)	9.26	18.3
CCn1nc2c(cc1=O)CN(CC(=O)Nc1nc(C)c(C)s1)CC2	3.7	-30.8
CC(=O)N1[C@H](Cn2cncn2)C[C@@H]2CN(S(C)(=O)=O)CC[C@@H]21	2.85	-36.4
Cc1nc2c(c(NC3CC3)n1)CCN(C(=O)C(C)(C)O)CC2	3.74	-3.14
Cc1cc(C)n(CC2CN(CC(=O)Nc3c(C)n[nH]c3C)CCO2)n1 (centres undefined)	-0.486	6.68
Cc1cc2n(n1)CC(CNC1CCN(c3ccc(F)cc3)CC1)CN2 (centres undefined)	4.19	-37.2
CN(Cc1ccc2c(c1)OCCO2)C(=O)NCCc1cnn(C)c1	3	26.7
CSC(C)C(=O)N1CCCN(Cc2cscn2)CC1 (centres undefined)	-6.57	25.4
Cc1nccn1CC1CCCN1S(=O)(=O)Cc1ccon1 (centres undefined)	-2.34	-23.9
Fc1cnc(N2CCCC3(CN(Cc4ccncc4)CCO3)C2)nc1 (centres undefined)	7.9	-0.17
CCOc1ccc(Cl)cc1C1CCCN1 (centres undefined)	3.74	5.67
Cn1ccc(C(=O)NCc2cccc(CN3CCCC3)c2)cc1=O	1.53	-46.4
CCC(C)(C)NC(=O)Cn1nc(C)nc1-c1cccc(C)c1	1.4	5.46
Cc1ccccc1C(=O)N1CCOC2(CNCCOC2)C1 (centres undefined)	-0.279	-0.428
Cc1cc2c(=O)n3c(nc2s1)CCN(C(=O)c1ccncc1)CC3	0.789	3.16
c1ccc(-n2nnnc2CN2CCCC(Cn3cncn3)C2)cc1 (centres undefined)	2.98	6.15

Structure (SMILES)	Percent Effect [1] [%]	Percent Effect [2] [%]
Cc1ccc2oc(C(=O)N3CCC(C(=O)N4CCCC4)CC3)cc2n1	1.57	-16.4
Cc1ccsc1C(=O)N1Cc2ccccc2C2(CCN(C)CC2)C1	5.26	5.47
CCn1nc(CNC(=O)C2CC(=O)N(C3CCCC3)C2)c2ccccc21 (centres undefined)	2.02	-13.1
N#Cc1cccnc1N1CCC2(CCCN(C3CCOCC3)C2=O)C1 (centres undefined)	-3.99	-16.3
O=C(CSc1ccncc1)N1C[C@H]2CC[C@@H]1CN(Cc1cccnc1)C2	2.67	-11.3
CC(C)c1nc(C(=O)NCCn2ccnc2)nn1-c1cccc(F)c1	-3.06	32.1
Cn1ncc2c1CCCC2NCc1ccc(Cl)s1 (centres undefined)	-3.2	28.8
COc1cccc(F)c1C(=O)N1C[C@@H](CN(C)CCO)[C@@H](CO)C1	-0.268	-11.4
CC(C)CCCNC(=O)Nc1ccc(F)c(C(N)=O)c1	-3.06	-45.5
CN(Cc1cnn(C)c1)C(=O)NC1CCN(Cc2ccccn2)CC1	5.83	-5.06
CC(NCc1cccnc1)c1ccc(OCC(=O)NC2CC2)cc1 (centres undefined)	4.26	-1.84
CC(=O)N1CCC[C@H]1C(=O)NCCOc1cccc(Cl)c1	1.97	-31.3
CN(C)CC1CSCCCN1C(=O)c1ccc(C(C)(C)C)cc1 (centres undefined)	-2.32	10.3
Fc1ccc(CN2CCCN(Cc3cscn3)CC2)cc1	1.87	2.42
COCC(=O)N1CCCn2c(CN3CCCCC3)nnc2C1	1.5	-19.1
CCNC(=O)[C@@H]1C[C@@H](NC(=O)Cc2ccccn2)CN1CCCSC	-0.228	-40.5
COc1ccc(CNC(=O)NC2CCN(CC(F)F)CC2)cc1C	-0.127	-3.6
COc1ccccc1-c1cc(C(F)(F)F)c2c(C)nn(CC(=O)O)c2n1	3.1	-13.7
O=C(NCCO)Nc1cccc(Cl)c1SC(F)F	0.334	-19.7
O=C(COCc1ccccc1)N1CCCC(n2cncn2)C1 (centres undefined)	-3.66	22.6
COCC1c2c(cnn2C)CCN1Cc1ccoc1 (centres undefined)	2.94	-3.41
CCn1ccnc1CN1CCN(CC(O)c2ccccc2)CC1 (centres undefined)	-5.63	-31
Cc1csc(N2CCN(C(=O)CCn3cncn3)CC2)n1	-4.23	-2.86
CCOCC(=O)NC1(c2cccc(Br)c2)CC1	1.26	-5.68
O=C(NC1CC1)[C@H]1C[C@H]2OCC[C@H]2N(CC2CCOCC2)C1	4.28	-17.4
O=C1CC(c2cccc(O)c2)c2c(c(C(=O)O)cn2-c2ccccc2)N1 (centres undefined)	22.9	-12.9

Structure (SMILES)	Percent Effect [1] [%]	Percent Effect [2] [%]
Cc1ccc(C(O)CNC(=O)NCc2nc(C)cs2)cc1 (centres undefined)	-0.636	1.54
Cn1cc(CN2CC[C@@H]3[C@@H](CCC(=O)N3CCC3=CCCCC3)C2)cn1	0.0912	-13
Cn1cc(CN2C[C@@H]3CN(Cc4ccoc4)CCO[C@@H]3C2)cn1	3.69	-1.85
Cc1cn2c(n1)CCC(NC(=O)c1cnc(C)nc1C(C)C)C2 (centres undefined)	2.91	20.9
CC(OCC(F)(F)F)C(=O)Nc1ccc(-n2cncn2)nc1 (centres undefined)	-0.432	13.4
Cc1oncc1C(=O)N1CCC2(CC1)CC(c1ccccc1)C(=O)N2C (centres undefined)	-1.78	-15.3
Cn1cc(N2CC3(CCN(CC4CCOCC4)CC3)OCC2=O)cn1	-2.85	-32.8
Cn1ccnc1CN1CCC2(CC1)CN(CC1CC1)C(=O)CO2	2.11	-17.7
Cc1nc(CN2CCOC(CNc3cccnn3)C2)oc1C (centres undefined)	-4	0.662
Cc1cc(C)n(CC2CCCN2C(=O)c2c[nH]c3ncccc23)n1 (centres undefined)	-1.92	26.8
CCC(C)NC(=O)Nc1ccc(CN2CCOC2=O)cc1 (centres undefined)	-0.167	-47.4
COC(=O)c1sccc1NC(=O)C1CCCN1C(=O)c1ccco1 (centres undefined)	-0.808	-12.3
Cc1nn(C)c(Cl)c1CNCc1cccnc1N1CCOCC1	-7.19	4.19
CCC(=O)N1CCc2[nH]cnc2C12CCN(C(=O)CCS(C)(=O)=O)CC2	-0.836	9.19
CN(Cc1ccsc1)C(=O)c1cccc(F)c1	-5.62	-0.747
CC(O)CN1CCN(C(=O)c2cccc(CC#N)c2)CC1 (centres undefined)	2.73	-54.8
OC(COCc1ccccc1F)CN1CCc2c(ncn2C2CC2)C1 (centres undefined)	-6.48	-4.88
Cc1cccc(CN2CCC3(CCN(c4ccccn4)C3)C2=O)c1 (centres undefined)	0.319	-2.5
Cc1ccc(C#N)cc1NC(=O)NC1CCCN(c2ncccn2)C1 (centres undefined)	1.97	-2.85
O=C(NCc1nnc2n1CCCC2)N1CCc2ccccc2C1	1.56	-5.06
CN(C)C(=O)CC1CC2(CCN(c3ncccn3)CC2)c2ccccc21 (centres undefined)	2.97	-6.02
Cn1ncc2c1CCCC2NCc1cnc(-c2ccccc2)nc1 (centres undefined)	8.81	-1.99
COc1c(C2CCCN2C(=O)c2ccc(Cl)o2)c(C)nn1C (centres undefined)	-4.35	9.5
O=C(Nc1cnn(CCN2CCOCC2)c1)c1ccccc1O	-0.989	-13.8
CC(=O)Nc1nc(C2CCN(C(=O)c3cccnc3)CC2)cs1	-8.57	-3.89
COCC1CN(CC2CC2)Cc2nn(C)cc21 (centres undefined)	12.6	-5.39

Structure (SMILES)	Percent Effect [1] [%]	Percent Effect [2] [%]
CCc1nc(CNCC2CCCN2c2cc(NC)ncn2)cs1 (centres undefined)	-0.456	-5.66
Cc1nc(CN2CCCN(C(=O)c3ccccn3)CC2)oc1C	-0.692	25.9
CCc1nc(C)c(C(=O)NCCNc2ncccn2)s1	0.562	30.3
Cc1nccn1C1CCCN(C(=O)c2ccc3c(c2)COC3)C1 (centres undefined)	-1.72	-16.7
O=C(O)c1ccc2ccc(N3CCN(CC4CC4)CC3)n2c1	-6.96	-15.7
Cc1nc(C)n(CC2CCCN2CC(=O)NCCc2ccccc2)n1 (centres undefined)	-7.16	-6.86
CN1CCOC(CNCCc2ccccn2)C1 (centres undefined)	-3.97	-10.7
Cc1ccc(CN2CCCn3c(nc(Cn4cncn4)cc3=O)C2)s1	-1.14	-10.9
N#CC1(C(=O)N2CCN(Cc3ccon3)CC2)CCC1	-1.89	3.73
Cc1nn(C)c(C)c1NC(=O)CN1CCc2c(nc(C(C)C)n2C)C1	-0.413	5.73
O=C(C1CCOCC1)N1CCO[C@H]2[C@@H](OCc3ccncc3)CC[C@@H]21	-4.8	22.7
O=C(Nc1cccc(CN2CCOC2=O)c1)N1CCOCC1	1.78	-57.1
Cc1nc(C)n(CC2CCCN(Cc3cccc(C#N)c3)C2)n1 (centres undefined)	3.85	25.5
CCc1ccc(C(=O)N2CCCC(n3cncn3)C2)o1 (centres undefined)	1.95	-18.7
O=C(CCc1nc2cccnc2[nH]1)Nc1cccnc1	-1.77	-77.4
Cc1cccc(CS(=O)(=O)CC(=O)NCCCOC(C)C)c1	-3.37	-44.7
Cn1cc(CN2C[C@@H]3COC[C@@H](C(=O)N4CCCCO4)[C@@H]3C2)cn1	-1.16	-15.2
COc1cccc(-n2nnc(C(=O)N3CCN(C)CC3C)c2C)c1 (centres undefined)	-2.92	-48.2
Cc1cccc(C(=O)NCCCN2CCN(c3ccccc3)CC2)c1	0.86	-54
CCOC(=O)c1sc2ccsc2c1CNC(=O)C(C)(C)C#N	0.67	16.1
Cc1cc(C)c(CNC(=O)NCC2CCCO2)c(=O)[nH]1 (centres undefined)	-3.97	24.8
CCn1c(CN2CCN(CC(N)=O)CC2)nc2c(F)cccc21	-3.37	6.95
COc1ccc(CN2CCC3(CC(=O)N(c4cncnc4)C3)C2)cc1 (centres undefined)	0.382	-11.8
O=C(CCSc1ccc(F)cc1)NS(=O)(=O)c1ccc2c(c1)OCCO2	-0.411	-1.47
